# High-throughput results from PubChem BioAssay.
# In the library only some 2.4% were active in any assay of this set; here they are far more common.
# ASK1 primary: ASK1 kinase inhibitors, primary screen, biochemical, AlphaScreen | inhibition, % at 7.44 µM | AlphaScreen MKK6 phosphorylation by ASK1, luminescence | 0.99% of 22,000 active | AID 1159602, 2016 | Mitogen-activated protein kinase kinase kinase 5 (Homo sapiens), Q99683; in the data active = inhibition above about 35%;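 note: 0% = median of compound wells and 100% = no enzyme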
# ULK1 primary: ULK1 kinase inhibitors, primary screen, biochemical, AlphaScreen; AlphaScreen Atg13 phosphorylation by ULK1, luminescence; inhibition, % at 5.96 µM; AID 1259251, 2017; Serine/threonine-protein kinase ULK1 (Homo sapiens), O75385; 1.9% of 30,000 active; in the data active = inhibition above about 43%;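 note: 0% = median of compound wells and 100% = no enzyme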
# TruHits interf: AlphaScreen signal interference by compounds, dose response, artefact control for ASK1 inhibitor project, biochemical, TruHits beads; 20% of 220 active; shares compounds with ASK1 primary; IC50, µM; signal interference counterscreen;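 active = IC50 of 10 µM or lower in the counterscreen; inactive = IC50 above 10 µM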;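 note: loss of AlphaScreen light from TruHits beads alone with no ASK1 enzyme present; potency of signal reduction so a low IC50 flags an assay artifact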
# Starred values were filed as active, the others as inactive; i = inactive; x = no result shown; ! = not active in a repeat.
SMILES,ASK1 primary,ULK1 primary,TruHits interf
c1ccc(Oc2ccc(Nc3nc(N4CCc5ccccc5C4)nc4c3ncn4-c3ccccc3)cc2)cc1,45.8*,11.3,>20
COc1cc2nc(Nc3ccccc3)nc(Nc3ccc(NC(C)=O)cc3)c2cc1OC,2.6,-4.7,x
CC(=O)Nc1ccc(Nc2nc(-c3c(C)noc3C)ncc2C)cc1,-4.5,-6.0,x
COc1cc2nc(NC3CCN(Cc4ccccc4)CC3)nc(NCCN3CCOCC3)c2cc1OC,-3.6,6.4,x
CNC(=O)c1ncccc1Nc1cc(Nc2ccc3c(c2)CC(=O)N3)ncc1C(F)(F)F,23.4,10.8,x
FC(F)(F)c1cccc(CNc2nc(Nc3ccc(N4CCOCC4)cc3)nc3nc[nH]c23)c1,45.5*!,32.4,i
CCN(CC)C(=O)C1CCCN(c2ncc(C(=O)Nc3ccc(Oc4ccccc4)cc3)s2)C1 (configuration not stated),4.2,-4.7,x
Cc1nc(C)n(-c2ccc(Nc3cc(-c4cnn(C)c4)ccn3)cc2)n1,-11.7,7.4,x
CCCNc1nc(Nc2cccc(N(C)C)c2)nc2c1ncn2Cc1ccc(C(F)(F)F)cc1,18.3,15.3,x
Cc1cc(NC2CC2)nc(N2CCC(N3CCOCC3)CC2)n1,-12.8,-1.5,x
c1ccc(CN2CCC(Nc3nc(Nc4ccc(N5CCOCC5)cc4)nc4c3ncn4C3CCCCC3)CC2)cc1,50.0*,12.5,8.12*
COc1ccc(-c2cncc(C(N)=O)c2)cc1,-0.4,3.4,x
CN(C)c1cccc(Nc2nc(NCCc3ccc(O)cc3)c3ncn(Cc4ccc(C(F)(F)F)cc4)c3n2)c1,36.8*,32.5,>18.8
CN(C)c1cccc(Nc2nc(NCCc3ccc(O)cc3)c3ncn(-c4ccccc4)c3n2)c1,36.8*,16.2,>20
Cc1cnc(Nc2ccccc2)nc1NCCOc1ccccc1,3.2,14.6,x
COc1cc(NC(=O)c2ccnc(-c3ccc(N4CCN(C)CC4)cc3)c2)cc(OC)c1OC,11.0,4.5,x
CC(C)n1c(-c2ccc(N3CCOCC3)nc2)nc2c(NCCO)ncnc21,-8.3,-0.4,x
O=C(NCCCN1CCCC1=O)c1cccc(N2CCOCC2)c1,3.5,8.2,x
c1ccc(Nc2nc(N3CCN(c4ccccn4)CC3)nc3c2ncn3C2CCCCC2)cc1,17.5,-3.1,x
CC(C)n1cnc2c(NCc3cccc(C(F)(F)F)c3)nc(Nc3ccc(N4CCOCC4)cc3)nc21,54.6*!,-11.9,6.4*
CN1CCN(C(=O)c2ccc(Nc3nccc(-c4ccccc4)n3)cc2)CC1,22.5,-0.7,x
CC(C)n1cnc2c(NC3CC3)nc(N3CCN(c4ccccn4)CC3)nc21,42.7*,13.7,>22.4
NC(=O)c1ccc(-c2nc(Nc3ccccc3)c3ncn(CCN4CCCC4=O)c3n2)cc1,-0.8,-3.2,x
O=C(c1cc(Nc2ccc3[nH]ncc3c2)ccn1)N1CCOCC1,-1.9,-3.0,x
COc1cc(Nc2nc(Nc3ncccn3)ncc2C)cc(OC)c1OC,-5.2,28.9,x
SMILES,ASK1 primary,ULK1 primary,TruHits interf
O=C(NCCCN1CCCC1=O)c1ccnc(Nc2ccncc2)c1,6.4,5.8,x
O=C1CCCN1CCCNc1cc(-c2ccc3[nH]ccc3c2)ncn1,-2.9,-9.6,x
CO/N=C(\C(=O)O)c1csc(NC(=O)CCl)n1,x,16.6,x
Cc1ncn(-c2ccc(Nc3ncc4cccc(-c5ccccc5)c4n3)cc2)n1,-73.6,12.1,x
COc1cc2nc(Nc3nccc4ccccc34)nc(Nc3ccc(NC(C)=O)cc3)c2cc1OC,69.1*,-2.0,>19.4
COc1ccc(-c2nc(C(=O)NCc3nc4ccccc4[nH]3)cs2)cn1,-14.5,-4.3,x
Fc1ccc(-c2c(-c3ccnc(Nc4ccc(N5CCOCC5)cc4)c3)noc2NCc2ccccc2)cc1,36.6*,9.6,>19.2
c1nc(Nc2ccc(N3CCOCC3)cc2)c2[nH]c(N3CCN(Cc4ccc5c(c4)OCO5)CC3)nc2n1,42.9*,41.9,>13.8
CC(=O)Nc1ccc(Nc2cc(Nc3ccncn3)nc(N)n2)cc1,4.2,4.8,x
CN(C)CCOc1cc(-c2ccncc2)ccc1NC(=O)C1COc2ccc(F)cc2C1 (configuration not stated),5.6,-3.2,x
CCNc1cc(Nc2ccc3c(c2)OCO3)ncn1,4.7,-14.7,x
CC1(c2ccccc2)CC(=O)N(CN2CCOCC2)C1=O (configuration not stated),x,-0.6,x
CN(C)c1cccc(Nc2nc(NCCc3ccc(O)cc3)c3ncn(C4CCCCC4)c3n2)c1,37.7*,20.6,>20
c1cncc(CNc2nc(N3CCOCC3)nc3c2ncn3C2CCCCC2)c1,-11.9,2.4,x
O=C(Nc1ccccc1)c1cnc(Br)s1,-8.0,-5.2,x
Cc1cccc(Nc2ccc3c(cnn3-c3cccc(C(=O)NCCN4CCNCC4)c3)c2)c1Cl,43.1*,-45.8,>19.2
O=C(NNS(=O)(=O)c1ccc([N+](=O)[O-])cc1)c1ccc(Cl)cc1,x,0.9,x
Cc1cccc(Nc2ccc3c(cnn3-c3cccc(C(=O)NCCN4CCN(CC5CC5)CC4)c3)c2)c1Cl,35.8*,-35.0,>19.2
Oc1ccc(CCNc2ncnc3nc(N4CCN(Cc5ccc6c(c5)OCO6)CC4)[nH]c23)cc1,41.2*,13.4,i
c1ccc(Nc2nc(NCCOc3ccccc3)c3[nH]cnc3n2)cc1,6.9,28.4,x
COc1cc(N2CCN(C)CC2)ccc1Nc1cc(Nc2ccccc2-c2ncccn2)c(C(F)(F)F)cn1,38.1*,53.3*,i
COc1cc(Nc2ncc(C)c(NCc3cccc(C(F)(F)F)c3)n2)cc(OC)c1OC,16.4,31.0,x
c1cc(Nc2ccc(N3CCOCC3)cc2)cc(Nc2ccc(N3CCOCC3)cc2)n1,29.1,6.4,x
O=C(NCCN1CCOCC1)c1cccc(-n2ncc3cc(Nc4c(F)cccc4[N+](=O)[O-])ccc32)c1,44.0*,-15.1,>19.2
c1cncc(CNc2nc(Nc3ccc(N4CCOCC4)cc3)nc3c2ncn3C2CCCCC2)c1,35.5*,10.6,>20.1
SMILES,ASK1 primary,ULK1 primary,TruHits interf
c1ccc(N2CCN(c3nc(Nc4ccc(N5CCOCC5)cc4)c4ncn(C5CCCCC5)c4n3)CC2)nc1,44.3*,64.3*,>22.8
COc1ccc(CC(=O)Nc2cc(Nc3ccccc3-c3ncccn3)c(C(F)(F)F)cn2)cc1,11.0,5.0,x
CC(=O)c1nc(Nc2ccc(-n3cnc(C)n3)cc2)ncc1Cl,5.5,33.8,x
Nc1nccc(-c2ccc3nc(C4COc5cccc(OCCCOCc6ccccc6)c5C4)[nH]c3c2)n1 (configuration not stated),0.5,-21.8,x
CN(C)CCNC(=O)c1ccccc1Nc1ccnc(Nc2ccc(N3CCOCC3)cc2)c1,-12.0,0.8,x
CC(C)[C@@H](O)C(=O)N[C@H]1CC[C@@H](C(=O)Nc2ccc3[nH]ncc3c2)C1,13.2,1.3,x
FC(F)(F)c1ccc(Cn2cnc3c(NC4CCN(Cc5ccccc5)CC4)nc(Nc4ccccc4)nc32)cc1,2.1,-6.7,x
Cc1nn(C)c(C)c1-c1cncc(C(=O)NCCOc2ccccc2)c1,-29.4,-9.1,x
O=C(Nc1ccc(-c2ncnc3[nH]ccc23)cc1)C1COc2ccccc2O1 (configuration not stated),38.0*,40.6,>19.2
